# Laboratory results as given in PubChem BioAssay (Tox21).
# Records with an inconclusive call do not appear. Where a call stands in place of a potency, no number is given. Activity calls are given as the source filed them. Calls come from the whole dose curve.
# Biological target: Progesterone receptor (Homo sapiens) (UniProt P06401)
# Assay: qHTS assay to identify small molecule agonists of the progesterone receptor (PR) signaling pathway (AID 1346784); note: nearly all actives have a fitted effect of over 30% in size
# Conditions: PR-UAS-bla HEK293T, beta-lactamase FRET ratio, 16 h; series mostly up to 92.4 µM
# Description: U.S. Tox21 Program National Center for Advancing Translational Sciences [NCATS] NIH Chemical Genomics Center [NCGC] U.S. Environmental Protection Agency [EPA] National Institutes of Environmental Health Sciences [NIEHS] National Toxicology Program [NTP] U.S. Food and Drug Administration [FDA] […] Endocrine disrupting chemicals (EDCs) and their interactions with steroid hormone receptors like PR causes disruption of normal endocrine function. To identify the compounds that activate PR signaling, a PR-UAS-bla GripTite cell line i.e. PR-UAS-bla HEK 293T (Invitrogen, Carlsbad, CA, USA) containing a beta-lactamase reporter gene under the control of an Upstream Activator Sequence (UAS) was used to screen Tox21 10K compound library.
# Tox21 Assay Protocol Summary: PR-UAS-bla HEK 293T cells were dispensed at 3,000 cells/5 uL of assay medium containing 2% charcoal stripped FBS per well into black wall/clear-bottom 1536-well plates using a Multidrop Combi (ThermoFisher Scientific, Waltham, MA) dispenser. After the assay plates were incubated at a 37C and 5% CO2 for 6hr, 23 nL of compounds dissolved in DMSO, positive controls or DMSO only was transferred to the assay plate by a Pintool station (Kalypsys, San Diego, CA). The plates were incubated at 37C and 5% CO2 for 16hr. Then 1 uL of LiveBLAzer B/G FRET substrate was added using a BioRAPTR FRD (Flying Reagent Dispenser, Aurora Discovery, San Diego, CA). After the plates were incubated at room temperature for 2 hours, fluorescence intensity was measured by an Envision plate reader (PerkinElmer, Shelton, CT).
# Potency is the fitted concentration of half-maximal effect.
# Chain of Progesterone receptor (Homo sapiens) (P06401 whole entry, looked up): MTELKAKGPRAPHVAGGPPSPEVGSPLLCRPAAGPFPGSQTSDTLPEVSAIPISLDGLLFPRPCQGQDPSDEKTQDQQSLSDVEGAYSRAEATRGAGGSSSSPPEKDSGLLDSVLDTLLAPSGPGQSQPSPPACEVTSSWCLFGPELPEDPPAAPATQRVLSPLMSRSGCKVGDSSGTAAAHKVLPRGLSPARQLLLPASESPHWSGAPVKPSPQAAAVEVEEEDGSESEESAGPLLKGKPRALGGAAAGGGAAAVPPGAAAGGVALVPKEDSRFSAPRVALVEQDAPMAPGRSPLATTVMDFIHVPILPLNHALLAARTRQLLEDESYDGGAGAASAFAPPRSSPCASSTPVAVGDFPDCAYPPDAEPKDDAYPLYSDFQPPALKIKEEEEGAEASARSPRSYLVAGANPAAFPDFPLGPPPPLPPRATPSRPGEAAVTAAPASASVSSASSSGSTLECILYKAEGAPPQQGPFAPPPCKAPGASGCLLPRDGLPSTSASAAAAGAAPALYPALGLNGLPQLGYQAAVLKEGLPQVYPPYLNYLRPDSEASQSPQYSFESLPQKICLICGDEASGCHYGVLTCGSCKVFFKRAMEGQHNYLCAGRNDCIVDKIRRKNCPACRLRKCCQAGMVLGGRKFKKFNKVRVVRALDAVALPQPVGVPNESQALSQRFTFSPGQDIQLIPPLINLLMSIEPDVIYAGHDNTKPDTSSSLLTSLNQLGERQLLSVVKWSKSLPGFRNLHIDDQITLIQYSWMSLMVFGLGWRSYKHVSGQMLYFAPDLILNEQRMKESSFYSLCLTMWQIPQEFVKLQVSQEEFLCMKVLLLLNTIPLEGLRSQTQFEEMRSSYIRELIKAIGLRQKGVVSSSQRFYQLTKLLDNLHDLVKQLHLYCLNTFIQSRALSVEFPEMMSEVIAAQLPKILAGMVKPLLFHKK
Structure (SMILES),Potency,activation
CCCc1nc(C)c2c(=O)[nH]c(-c3cc(S(=O)(=O)N4CCN(CC)CC4)ccc3OCC)nn12,inactive,–
O=C(O)c1ccc2cc(O)ccc2c1,inactive,–
CCC(=O)O[C@]1(C(=O)COC)[C@@H](C)C[C@H]2[C@@H]3CCC4=CC(=O)C=C[C@]4(C)C3(F)[C@@H](O)C[C@@]21C (stereo not given in full),376 nM (active),–
Cc1cc(SC2=C(O)C[C@@](CCc3ccc(N)cc3)(C(C)C)OC2=O)c(C(C)(C)C)cc1CO,inactive,–
SCCOCCOCCS,inactive,–
O=C(OCCOCCOCCOC(=O)c1ccccc1)c1ccccc1,inactive,–
CC(=O)Nc1cccc(N)c1,inactive,–
Cc1ccc2ccccc2c1[N+](=O)[O-],inactive,–
C=C[Si](OCC)(OCC)OCC,inactive,–
CC(C)(Cc1c[nH]c2ccccc12)NCC(O)COc1ccccc1C#N (stereo not given),inactive,–
Sc1nc(S)nc(S)n1,inactive,–
O=C(O)CNc1ccccc1,inactive,–
CCc1c(C)[nH]c2c1C(=O)C(CN1CCOCC1)CC2 (stereo not given),inactive,–
COC(=O)/C=C/C(C)=C\C=C\C(C)=C\C=C\C=C(C)\C=C\C=C(C)\C=C\C(=O)O,inactive,–
CC(C)(C)c1ccc(CCC=O)cc1,inactive,–
Cc1nc2sccn2c(=O)c1CCN1CCC(=C(c2ccc(F)cc2)c2ccc(F)cc2)CC1,inactive,–
Clc1cccc(C(c2ccc3nc[nH]c3c2)n2ccnc2)c1 (stereo not given),inactive,–
C[C@H](CN1CCCC1)C(=O)c1ccc(C(F)(F)F)cc1,inactive,–
O=C(c1ccc(Cl)cc1)c1ccc(Cl)cc1,inactive,–
CCCCOc1ccc(N)cc1,inactive,–

Structure (SMILES),Potency,activation
CCCCCCCCCCCCSC#N,inactive,–
CC1=CC(=C(c2ccc(N)cc2)c2ccc(N)cc2)C=CC1=N,390 nM (active),–
CC(COc1ccccc1)NC(C)C(O)c1ccc(O)cc1 (stereo not given),inactive,–
O=[N+]([O-])c1ccc(Cl)cc1Cl,24000 nM (active),–
CCCCCCCCCCCC(=O)OCC,inactive,–
Cc1ccc(Cl)c(OCC(O)CNC(C)(C)C)c1 (stereo not given),inactive,–
O=C(O)COCC(=O)O,inactive,–
CCCCCCCCCCCCCCCCCCCl,–,-0.486% [at 8.39 µM] (inactive)
CCOc1ccc(NC(C)=O)cc1N,inactive,–
O=P(c1ccccc1)(c1ccccc1)c1ccccc1,inactive,–
CC(C)=CCCC(C)C=O (stereo not given),inactive,–
COC(=O)Cc1cccc2ccccc12,inactive,–
CC(C)C[C@H](NC(=O)[C@H](Cc1ccccc1)NC(=O)c1cnccn1)B(O)O,inactive,–
N#C[C@@H]1CC(F)(F)CN1C(=O)CNC1CC2CCC(C1)N2c1ncccn1 (stereo not given in full),inactive,–
N#Cc1ccc(CC(=O)c2cccc(C(F)(F)F)c2)cc1,inactive,–
Oc1ccc(Oc2ccccc2)cc1,inactive,–
O=C(Cl)c1ccc(F)c(Cl)c1,inactive,–
CCOC(=O)CC(O)(CC(=O)OCC)C(=O)OCC,inactive,–
CCOc1ccc2c(c1)C(C)CC(C)(C)N2 (stereo not given),inactive,–
CC(CN=Cc1ccccc1O)N=Cc1ccccc1O (stereo not given),inactive,–
